Source: PubChem BioAssay
Only a selection was taken, and hits are over-represented in it overall.
IDE exosite FP = displaces the probe from the exo-site of human IDE. P14735. purified IDE, FL-6b probe fluorescence polarization; active compounds read low. z-score at 20 µM. 17,000 tested, 6.3% active. AID 1259349;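 active means z-score of -3 or lower, meaning strong loss of probe binding signal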;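 further: His-tagged human IDE residues 42-1019 made in E. coli with 30 nM FL-6b probe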
Target sequence (P14735 42-1019 limits assumed): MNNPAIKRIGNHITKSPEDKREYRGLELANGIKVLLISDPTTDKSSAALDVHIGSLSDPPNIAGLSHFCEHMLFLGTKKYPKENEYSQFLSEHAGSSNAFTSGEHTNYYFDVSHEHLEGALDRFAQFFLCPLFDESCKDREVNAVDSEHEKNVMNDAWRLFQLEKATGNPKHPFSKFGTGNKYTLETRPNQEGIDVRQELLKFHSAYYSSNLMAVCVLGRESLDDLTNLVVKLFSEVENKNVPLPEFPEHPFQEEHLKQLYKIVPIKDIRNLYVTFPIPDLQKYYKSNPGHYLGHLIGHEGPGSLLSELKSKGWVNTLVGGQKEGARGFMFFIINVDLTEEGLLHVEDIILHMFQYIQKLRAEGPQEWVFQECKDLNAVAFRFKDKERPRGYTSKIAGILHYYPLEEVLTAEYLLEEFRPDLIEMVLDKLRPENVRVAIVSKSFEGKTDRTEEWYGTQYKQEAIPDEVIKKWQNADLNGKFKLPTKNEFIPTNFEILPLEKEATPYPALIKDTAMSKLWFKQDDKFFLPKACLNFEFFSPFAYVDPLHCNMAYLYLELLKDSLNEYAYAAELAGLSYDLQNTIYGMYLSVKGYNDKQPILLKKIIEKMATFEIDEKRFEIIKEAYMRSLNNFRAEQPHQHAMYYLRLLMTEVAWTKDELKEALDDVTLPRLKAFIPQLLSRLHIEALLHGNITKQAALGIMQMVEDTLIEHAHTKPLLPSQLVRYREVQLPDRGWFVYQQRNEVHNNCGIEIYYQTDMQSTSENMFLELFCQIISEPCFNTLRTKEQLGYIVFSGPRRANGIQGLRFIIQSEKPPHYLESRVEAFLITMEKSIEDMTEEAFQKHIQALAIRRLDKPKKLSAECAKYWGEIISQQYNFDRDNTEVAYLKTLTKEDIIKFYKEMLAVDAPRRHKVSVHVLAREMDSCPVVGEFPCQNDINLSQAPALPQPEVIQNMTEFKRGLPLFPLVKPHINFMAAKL
* hit, by the source's call; ! = repeats disagree.

What do the screens show for `COc1cccc(C#Cc2ccc([C@@H]3[C@@H](CO)N4C(=O)CN(C(=O)Cc5ccccc5)C[C@H]34)cc2)c1`?
IDE exosite FP: 2.2

How did COCC#Cc1ccc([C@@H]2[C@@H](CO)N3CCCCN(C(=O)COC)C[C@H]23)cc1 do in these assays?
IDE exosite FP: 1

Results for Cc1ccccc1-c1ccc([C@@H]2[C@@H](CO)N3C(=O)CN(C(=O)Cc4ccccn4)C[C@H]23)cc1 ?
IDE exosite FP: -5.8*

Results for Cc1ccccc1-c1ccc([C@H]2[C@@H](CO)N3C(=O)CN(C(=O)c4ccc(F)cc4)C[C@@H]23)cc1 ?
IDE exosite FP: -0.95

How did O=C1CN(S(=O)(=O)c2ccccc2)C[C@@H]2[C@H](c3ccc(C#Cc4ccccc4)cc3)[C@H](CO)N12 do in these assays?
IDE exosite FP: -5.2*

Results for CCCNC(=O)N1[C@H](C#N)[C@H](c2ccccc2-c2cccc(C)c2)[C@@H]1CO ?
IDE exosite FP: 0.52

What do the screens show for `OC[C@@H]1[C@H](c2ccc(C#Cc3ccccc3F)cc2)[C@@H]2CN(CC3CCOCC3)CCCCN12`?
IDE exosite FP: -1.7

How did COc1ccccc1-c1ccc2c(c1)[C@@H]1[C@@H](CCN1S(=O)(=O)c1ccc(C)cc1)[C@H](CO)N2 do in these assays?
IDE exosite FP: 1.8

How did N#C[C@@H]1[C@H](c2ccccc2-c2ccc(F)cc2)[C@@H](CO)N1C(=O)Cc1ccccc1 do in these assays?
IDE exosite FP: -0.57

What do the screens show for `CO[C@H]1CN(C)C(=O)c2ccc(NC(=O)c3nc4ccccc4s3)cc2OC[C@@H](C)N(Cc2cccnc2)C[C@H]1C`?
IDE exosite FP: -0.67

How did O=C(C[C@H]1CC[C@H]2[C@@H](COC[C@H](O)CN2CCC(F)(F)F)O1)NCC1CC1 do in these assays?
IDE exosite FP: 1.3

What do the screens show for `CCCC#Cc1ccc([C@@H]2[C@H]3CN(C(=O)NCCC)CC(=O)N3[C@H]2CO)cc1`?
IDE exosite FP: 1.6

How did COc1ccc2c3c(n(C)c2c1)[C@@H](CO)N(C(=O)CC1CC1)CC31CN(Cc2ccncc2)C1 do in these assays?
IDE exosite FP: 0.56

What do the screens show for `O=C(C[C@@H]1CC[C@@H]2[C@H](COC[C@H](O)CN2S(=O)(=O)c2ccccc2F)O1)N1CCC(Cc2ccccc2)CC1`?
IDE exosite FP: -0.69

What do the screens show for `N#C[C@H]1N[C@H](CO)[C@@H]1c1ccc(-c2ccccc2F)cc1`?
IDE exosite FP: -4.4*

How did C/C=C/c1ccc([C@H]2[C@H](CO)N3C(=O)CN(Cc4ccc(C(=O)OC)cc4)C[C@@H]23)cc1 do in these assays?
IDE exosite FP: 2

How did CN(C)CC(=O)N1CCCCN2[C@@H](CO)[C@@H](c3ccc(-c4cncnc4)cc3)[C@@H]2C1 do in these assays?
IDE exosite FP: 0.079

Results for CN(C)C(=O)c1ccc(-c2ccc([C@H]3[C@H](CO)N4C(=O)CN(C(=O)C5CCC5)C[C@@H]34)cc2)cc1 ?
IDE exosite FP: 2.6

How did O=C(Nc1ccccc1F)N1CCCCN2[C@H](CO)[C@H](c3ccc(C4=CCCC4)cc3)[C@H]2C1 do in these assays?
IDE exosite FP: 2.1

Results for CN(C)CC#Cc1ccc([C@@H]2[C@H](CO)N3CCCCN(C(=O)CN(C)C)C[C@@H]23)cc1 ?
IDE exosite FP: 4

How did CN1CCCCN2[C@H](CO)[C@@H](c3ccc(C#Cc4ccccc4F)cc3)[C@@H]2C1 do in these assays?
IDE exosite FP: -8.6*

What do the screens show for `C/C=C/c1ccc([C@H]2[C@@H](CO)N3CCCCN(C(=O)NC4CCCC4)C[C@H]23)cc1`?
IDE exosite FP: 1.3

How did CN(C)CC#Cc1ccc([C@H]2[C@@H](CO)N3CCCCN(C(=O)CN(C)C)C[C@H]23)cc1 do in these assays?
IDE exosite FP: 4

What do the screens show for `O=C(NC1CCCCC1)N1CC(=O)N2[C@H](C1)[C@H](c1ccc(-c3ccccc3)cc1)[C@@H]2CO`?
IDE exosite FP: -0.35

What do the screens show for `O=C(c1cccnc1)N1CC(=O)N2[C@@H](CO)[C@H](c3ccc(-c4ccccc4F)cc3)[C@@H]2C1`?
IDE exosite FP: 0.46

Results for CCCC#Cc1ccc([C@H]2[C@H](CO)N3CCCCN(Cc4ccncc4)C[C@@H]23)cc1 ?
IDE exosite FP: -0.41

How did O=C1CN(Cc2ccccc2)C[C@@H]2[C@@H](c3ccc(-c4ccccc4F)cc3)[C@@H](CO)N12 do in these assays?
IDE exosite FP: -4.7*

Results for N#C[C@@H]1[C@H](c2ccc(-c3ccccc3F)cc2)[C@@H](CO)N1C(=O)C1CC1 ?
IDE exosite FP: -0.081

What do the screens show for `OC[C@H]1[C@@H](c2ccc(C3=CCCC3)cc2)[C@@H]2CN(Cc3ccncc3)CCCCN12`?
IDE exosite FP: -0.9

What do the screens show for `COc1ccc(NC(=O)N2CCCCN3[C@H](CO)[C@@H](c4ccc(-c5ccccc5C)cc4)[C@@H]3C2)cc1`?
IDE exosite FP: 0.55

What do the screens show for `Cc1cccc(-c2ccc(C3[C@@H]4CN(C(=O)c5ccncc5)C[C@H]3N4)cc2)c1` (stereo partly drawn)?
IDE exosite FP: -2.9

What do the screens show for `O=S(=O)(c1ccc(Cl)cc1)N1[C@@H]2CNC[C@H]1C2c1ccc(-c2cccc(F)c2)cc1` (stereo partly drawn)?
IDE exosite FP: 2

Results for Cc1cccc(-c2ccc([C@@H]3[C@H](CO)N4CCCCN(Cc5cncnc5)C[C@@H]34)cc2)c1 ?
IDE exosite FP: -7.5*

What do the screens show for `CCS(=O)(=O)NCC[C@H]1CC[C@@H](NS(=O)(=O)c2ccccc2C)[C@H](CO)O1`?
IDE exosite FP: 0.44

What do the screens show for `CCC(=O)N1CC(=O)N2[C@H](CO)[C@@H](c3ccc(-c4ccccc4C)cc3)[C@H]2C1`?
IDE exosite FP: -4*

How did Fc1cccc(-c2ccc(C3[C@@H]4CN(Cc5cccnc5)C[C@H]3N4)cc2)c1 (stereo partly drawn) do in these assays?
IDE exosite FP: 1.4

Results for O=C(Cc1ccccn1)N1CC(=O)N2[C@H](CO)[C@@H](c3ccc(C#CC4CCCCC4)cc3)[C@@H]2C1 ?
IDE exosite FP: 0.048

Results for CCCNC(=O)N1CC(=O)N2[C@H](C1)[C@H](c1ccc(C#Cc3ccc(F)cc3)cc1)[C@@H]2CO ?
IDE exosite FP: 2.6

Results for O=C(Nc1ccccc1F)N1CCCCN2[C@H](CO)[C@H](c3ccc(C#Cc4cccnc4)cc3)[C@@H]2C1 ?
IDE exosite FP: -6.8*

What do the screens show for `CN1C(=O)c2cc(NC(=O)c3cccc(C(F)(F)F)c3)ccc2OC[C@@H]2O[C@H](CC(=O)NCCN3CCCC3)CC[C@@H]21`?
IDE exosite FP: -1.3

Results for N#C[C@H]1[C@H](c2ccc(C3=CCCCC3)cc2)[C@@H](CO)N1C(=O)c1cccc(F)c1 ?
IDE exosite FP: 4.2

What do the screens show for `OC[C@H]1[C@@H](c2ccc(C#Cc3ccccc3)cc2)[C@@H]2CN(Cc3cncnc3)CCCCN12`?
IDE exosite FP: -16*

Results for COc1cccc(C#Cc2ccc([C@H]3[C@@H](CO)N4C(=O)CN(C(=O)Cc5cccnc5)C[C@H]34)cc2)c1 ?
IDE exosite FP: -2

What do the screens show for `O=C(C1CCOCC1)N1C[C@@H]2N[C@H](C1)C2c1ccc(-c2cccc(F)c2)cc1` (stereo partly drawn)?
IDE exosite FP: 4.2

How did C/C=C/c1ccc([C@H]2[C@@H](CO)N(C(C)=O)[C@@H]2CN(CCC)C(=O)C2CC2)cc1 do in these assays?
IDE exosite FP: 1.4
